Reference: PubChem BioAssay AID1159580 (chemical genetic matrix, 2015)
Screen size: about 5,500 compounds; about 2,000 (36%) were called active. Not shown: some 18% with an inconclusive outcome. No stated cut-off is given here; in the data, active means normalized growth mostly below about 0.91 (no sharp cut-off); inconclusive means no clear call, values can overlap the other calls; inactive means mostly above about 0.92. This is one part of the list.

Assay: chemical genetic growth profiling, strain panel (AID 1159580);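 further: tested at 20 µM; growth read once vehicle control cultures reached saturation at 30 °C; 1 = growth at the plate median or of vehicle wells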
Conditions: S. cerevisiae deletion strains, growth OD
[1] = locus YDR150W, strain NUM1, stronger effect = lower value
[2] = locus YMR307W, strain GAS1, stronger effect = lower value

Measured: normalized growth

O=C1c2c(O)cc(O)cc2OC(c2ccc(O)c(O)c2)C1O (stereo not drawn)
inactive: locus YAL013W, strain DEP1, stronger effect = lower value 1.03 | locus YAL040C, strain CLN3, stronger effect = lower value 1.04 | locus YCL061C, strain MRC1 (second series), stronger effect = lower value 0.999 | [1] 0.987 | locus YDR363W, strain ESC2, stronger effect = lower value 1 | locus YER002W, strain NOP16, stronger effect = lower value 0.998 | [2] 1.01 | locus YNL175C, strain NOP13, stronger effect = lower value 0.99 | locus YNL197C, strain WHI3, stronger effect = lower value 0.977 | locus YNL224C, strain SQS1, stronger effect = lower value 0.993 | locus YOR083W, strain WHI5 (second series), stronger effect = lower value 0.991

COc1ccc([C@H]2Oc3c(I)c(OC)cc(OC)c3C[C@@H]2O)cc1OC
inactive: locus YAL021C, strain ccr4, stronger effect = lower value 1.01 | locus YAL026C, strain drs2, stronger effect = lower value 1.01 | locus YAL030W, strain snc1, stronger effect = lower value 1.01 | locus YBL061C, strain skt5, stronger effect = lower value 1.01 | locus YBR009C, strain hhf1, stronger effect = lower value 1.01 | locus YBR021W, strain FUR4, stronger effect = lower value 1 | locus YBR023C, strain chs3, stronger effect = lower value 1.01 | locus YBR171W, strain sec66, stronger effect = lower value 1.01 | locus YBR229C, strain ROT2, stronger effect = lower value 1 | locus YBR231C, strain swc5, stronger effect = lower value 1.01 | locus YBR279W, strain paf1, stronger effect = lower value 1.03 | locus YCL011C, strain gbp2, stronger effect = lower value 1.02 | locus YCL016C, strain dcc1, stronger effect = lower value 1.02 | locus YCL029C, strain bik1, stronger effect = lower value 1.03 | locus YCL061C, strain MRC1, stronger effect = lower value 1.02 | locus YCL069W, strain vba3, stronger effect = lower value 1.02 | locus YCR088W, strain abp1, stronger effect = lower value 1.01 | locus YDL005C, strain med2, stronger effect = lower value 1.01 | locus YDL035C, strain GPR1, stronger effect = lower value 1.07 | locus YDL040C, strain nat1, stronger effect = lower value 1.01 | locus YDL074C, strain BRE1, stronger effect = lower value 1.1 | locus YDL101C, strain DUN1, stronger effect = lower value 1 | locus YDL134C, strain PPH21, stronger effect = lower value 1.03 | locus YDL185W, strain tfp1, stronger effect = lower value 1.03 | locus YDL192W, strain arf1, stronger effect = lower value 1.04 | locus YDR001C, strain nth1, stronger effect = lower value 1.02 | locus YDR069C, strain doa4, stronger effect = lower value 1.01 | locus YDR101C, strain arx1, stronger effect = lower value 1.04 | locus YDR137W, strain rgp1, stronger effect = lower value 0.982 | [1] 1.02 | locus YDR159W, strain sac3, stronger effect = lower value 0.98 | locus YDR162C, strain NBP2, stronger effect = lower value 1.04 | locus YDR195W, strain ref2 1.01 | locus YDR297W, strain sur2, stronger effect = lower value 1.01 | locus YDR318W, strain mcm21, stronger effect = lower value 1.02 | locus YDR334W, strain swr1, stronger effect = lower value 1.02 | locus YDR335W, strain msn5, stronger effect = lower value 1.01 | locus YDR388W, stronger effect = lower value 1.02 | locus YDR392W, strain spt3, stronger effect = lower value 0.895 | locus YDR502C, strain sam2, stronger effect = lower value 1.02 | locus YEL003W, strain gim4, stronger effect = lower value 1.01 | locus YEL037C, strain rad23, stronger effect = lower value 1.01 | locus YEL061C, strain CIN8 (second series), stronger effect = lower value 1.02 | locus YER015W, strain faa2, stronger effect = lower value 1.02 | locus YER016W, strain bim1, stronger effect = lower value 1 | locus YER110C, stronger effect = lower value 1 | locus YER111C, strain swi4, stronger effect = lower value 1.01 | locus YER155C, strain BEM2 (second series), stronger effect = lower value 1 | locus YER155C, strain BEM2, stronger effect = lower value 0.996 | locus YER167W, strain BCK2, stronger effect = lower value 1.01 | locus YFR010W, strain ubp6, stronger effect = lower value 1.01 | locus YGL078C, strain dbp3, stronger effect = lower value 0.999 | locus YGL086W, strain mad1, stronger effect = lower value 0.997 | locus YGL167C, strain pmr1, stronger effect = lower value 1.01 | locus YGL173C, strain kem1, stronger effect = lower value 1.01 | locus YGL227W, strain vid30, stronger effect = lower value 1.02 | locus YGL240W, strain doc1, stronger effect = lower value 1.01 | locus YGL248W, strain PDE1, stronger effect = lower value 1.04 | locus YGL253W, strain hxk2, stronger effect = lower value 1.01 | locus YGR135W, strain pre9, stronger effect = lower value 1.03 | locus YGR252W, strain gcn5, stronger effect = lower value 1.06 | locus YHR013C, strain ard1, stronger effect = lower value 1.02 | locus YHR027C, strain rpn1, stronger effect = lower value 1.01 | locus YHR030C, strain SLT2, stronger effect = lower value 1 | locus YHR079C, strain IRE1 (second series), stronger effect = lower value 1.01 | locus YHR094C, strain hxt1, stronger effect = lower value 1.01 | locus YHR129C, strain ARP1, stronger effect = lower value 1.03 | locus YHR142W, strain chs7, stronger effect = lower value 1.03 | locus YHR200W, strain rpn10, stronger effect = lower value 1.07 | locus YIL066C, strain RNR3, stronger effect = lower value 1.02 | locus YIL073C, strain SPO22, stronger effect = lower value 1.08 | locus YIL125W, strain kgd1, stronger effect = lower value 1.03 | locus YIR030C, strain dcg1, stronger effect = lower value 1.03 | locus YJL092W, strain hpr5, stronger effect = lower value 1.01 | locus YJL095W, strain BCK1 (second series), stronger effect = lower value 1.02 | locus YJL095W, strain BCK1, stronger effect = lower value 1.05 | locus YJL115W, strain asf1, stronger effect = lower value 1.02 | locus YJL129C, strain trk1, stronger effect = lower value 1.02 | locus YJL134W, strain LCB3, stronger effect = lower value 1 | locus YJL154C, strain vps35, stronger effect = lower value 1.01 | locus YJL164C, strain tpk1, stronger effect = lower value 1.01 | locus YJL166W, strain qcr8, stronger effect = lower value 1.01 | locus YJL168C, strain set2, stronger effect = lower value 1.02 | locus YJL187C, strain SWE1 (second series), stronger effect = lower value 1 | locus YJL187C, strain SWE1, stronger effect = lower value 1.01 | locus YJR075W, strain HOC1, stronger effect = lower value 1.03 | locus YKL009W, strain mrt4, stronger effect = lower value 0.912 | locus YKL068W, stronger effect = lower value 0.976 | locus YKL085W, strain MDH1 (second series), stronger effect = lower value 0.971 | locus YKL085W, strain MDH1, stronger effect = lower value 0.971 | locus YKL160W, strain elf1, stronger effect = lower value 1.02 | locus YKR001C, strain vps1, stronger effect = lower value 1.06 | locus YKR026C, strain gcn3, stronger effect = lower value 1 | locus YKR091W, strain srl3, stronger effect = lower value 1.01 | locus YLL001W, strain dnm1, stronger effect = lower value 1.02 | locus YLL026W, stronger effect = lower value 1 | locus YLL041C, strain sdh2, stronger effect = lower value 1.01 | locus YLR027C, strain aat2, stronger effect = lower value 1.01 | locus YLR039C, strain RIC1, stronger effect = lower value 1.2 | locus YLR058C, strain SHM2, stronger effect = lower value 1.02 | locus YLR102C, strain apc9, stronger effect = lower value 1.01 | locus YLR221C, strain rsa3, stronger effect = lower value 1.02 | locus YLR258W, strain gsy2, stronger effect = lower value 1 | locus YLR262C, strain YPT6 (second series), stronger effect = lower value 1.01 | locus YLR268W, strain sec22, stronger effect = lower value 1.05 | locus YLR320W, strain mms22, stronger effect = lower value 1.03 | locus YLR330W, strain CHS5, stronger effect = lower value 1.02 | locus YLR342W, strain FKS1 (second series), stronger effect = lower value 1.06 | locus YLR342W, strain FKS1, stronger effect = lower value 1.01 | locus YLR357W, strain rsc2, stronger effect = lower value 1.03 | locus YLR370C, strain arc18, stronger effect = lower value 1.01 | locus YLR371W, strain rom2, stronger effect = lower value 1.05 | locus YLR384C, strain iki3, stronger effect = lower value 1.01 | locus YLR418C, strain cdc73, stronger effect = lower value 1.05 | locus YML016C, strain PPZ1, stronger effect = lower value 1.01 | locus YML032C, strain rad52, stronger effect = lower value 1.03 | locus YML120C, strain ndi1, stronger effect = lower value 1.01 | locus YML124C, strain tub3, stronger effect = lower value 1.02 | locus YMR058W, strain fet3, stronger effect = lower value 1.01 | locus YMR078C, strain ctf18, stronger effect = lower value 1.01 | locus YMR125W, strain sto1, stronger effect = lower value 1.03 | locus YMR129W, stronger effect = lower value 1.01 | locus YMR205C, strain PFK2, stronger effect = lower value 1.01 | locus YMR223W, strain ubp8, stronger effect = lower value 1.06 | locus YMR231W, strain pep5, stronger effect = lower value 1 | locus YMR263W, strain SAP30, stronger effect = lower value 1.04 | [2] 1.2 | locus YNL067W, strain RPL9B, stronger effect = lower value 1.02 | locus YNL071W, strain lat1, stronger effect = lower value 1.01 | locus YNL128W, strain TEP1, stronger effect = lower value 1.04 | locus YNL209W, strain ssb2, stronger effect = lower value 1.04 | locus YNL233W, strain BNI4, stronger effect = lower value 1.04 | locus YNL248C, strain rpa49, stronger effect = lower value 1.01 | locus YNL250W, strain rad50, stronger effect = lower value 0.961 | locus YNL271C, strain bni1, stronger effect = lower value 1.03 | locus YNL298W, strain CLA4, stronger effect = lower value 0.985 | locus YNL307C, strain MCK1, stronger effect = lower value 1.01 | locus YNL322C, strain KRE1 (second series), stronger effect = lower value 1.01 | locus YNR049C, strain mso1, stronger effect = lower value 1.01 | locus YNR052C, strain pop2, stronger effect = lower value 1.01 | locus YOL006C, strain TOP1, stronger effect = lower value 1.23 | locus YOL012C, strain htz1 0.906 | locus YOL147C, strain pex11, stronger effect = lower value 1.02 | locus YOR001W, strain rrp6, stronger effect = lower value 0.997 | locus YOR061W, strain CKA2, stronger effect = lower value 0.999 | locus YOR069W, strain VPS5, stronger effect = lower value 1.02 | locus YOR070C, strain gyp1, stronger effect = lower value 1.02 | locus YOR080W, strain dia2, stronger effect = lower value 1.01 | locus YOR083W, strain WHI5, stronger effect = lower value 1.03 | locus YOR106W, strain vam3, stronger effect = lower value 1.03 | locus YOR136W, strain idh2, stronger effect = lower value 1.02 | locus YOR144C, strain elg1, stronger effect = lower value 1.04 | locus YOR184W, strain ser1, stronger effect = lower value 1.08 | locus YOR265W, strain rbl2, stronger effect = lower value 1 | locus YOR270C, strain vph1, stronger effect = lower value 1.04 | locus YOR290C, strain snf2, stronger effect = lower value 1.01 | locus YOR316C, strain cot1, stronger effect = lower value 1.04 | locus YPL051W, strain arl3, stronger effect = lower value 0.993 | locus YPL055C, strain LGE1, stronger effect = lower value 1.12 | locus YPL078C, strain atp4, stronger effect = lower value 1.02 | locus YPL106C, strain sse1, stronger effect = lower value 1.01 | locus YPL240C, strain hsp82, stronger effect = lower value 1.01 | locus YPR119W, strain clb2, stronger effect = lower value 1.03 | locus YPR141C, strain kar3, stronger effect = lower value 1.02 | locus YPR163C, strain tif3, stronger effect = lower value 1.02 | locus YPR167C, strain met16, stronger effect = lower value 1.04 | strain wtn01, stronger effect = lower value 1.02
